From PubChem BioAssay AID463173 (ICCB-Longwood Screening Facility, Harvard Medical School, 2010)
Screen size: about 52,000 compounds; about 4,300 (8.3%) were called active. This excerpt belongs to a sample that is enriched for actives. Values without a mark were called inactive. No stated cut-off is given here; in the data, active means survival mostly below about 52% (no sharp cut-off); inactive means mostly above about 56%.

Tested on: DeltatarO mutant
Test: S. aureus survival, RN4220 and DeltatarO strains – OD600, teichoic acid synthesis inhibitors, primary screen (AID 463173)
Settings: S. aureus RN4220 wild type/DeltatarO growth, OD600, 18 h, stronger effect = lower value, screened at 18.75 µg/mL (by protocol)

| SMILES | survival |
| --- | --- |
| CCOC(=O)c1cc2c(=O)n3ccccc3nc2n(Cc2ccco2)c1=NC(=O)c1ccc(C)c(C)c1 | 34% (active) |
| Cc1ccc(NC(=O)CSc2ccc(-c3cccs3)nn2)cc1Cl | 111% |
| COc1ccc(CN2C(=O)N(c3ccc(F)cc3)C(=O)C2CC(=O)Nc2cc(OC)cc(OC)c2)cc1 (configuration not stated) | 81% |
| Cc1ccc(NC(=O)c2oc3ccc4c(c3c2C)C(=O)CC(C)(C)O4)c(C)c1 | 83% |
| Cc1ccc2nc(N(Cc3cccnc3)C(=O)CCS(=O)(=O)c3ccccc3)sc2c1 | 67% |
| Cc1ccc2[nH]c(CSc3nnc(NC(=O)COc4ccccc4)s3)cc(=O)c2c1 | 82% |
| O=S(=O)(c1ccc(Cl)cc1)c1nc(-c2cccs2)oc1SCc1ccc(F)cc1 | 67% |
| CCCNC(=O)c1cc(-c2ccccc2)on1 | 95% |
| COc1ccc(OCc2nnc(SCC(=O)N(C3CCCCC3)C3CCCCC3)o2)cc1 | 72% |
| CCOc1ccc(Nc2c(S(=O)(=O)c3ccccc3)cnc3ccccc23)cc1 | 38% (active) |
| Cc1sc(NC(=O)COc2ccc(C(C)(C)C)cc2)c(C(=O)OC(C)C)c1C | 10% (active) |
| Cc1cccc(Cn2c(Cc3ccccc3)nc3ccccc32)c1 | 22% (active) |
| O=C(Nc1ccc2oc(-c3cccnc3)nc2c1)c1ccc(-c2ccc(Cl)cc2)o1 | 73% |
| CC1CCN(S(=O)(=O)c2nnc(NC(=O)c3cccc(Cl)c3)s2)CC1 | 23% (active) |
| Cc1cc(NC(=O)c2ccccc2Cl)ccc1NC(=O)c1ccccc1 | 77% |
| CCc1nc2ccc(C(=O)NCCc3ccc(OC)c(OC)c3)cc2nc1CC | 88% |
| O=C1C2C3C=CC(C3)C2C(=O)N1CCN1CCN(S(=O)(=O)c2ccc(Br)cc2)CC1 (configuration not stated) | 60% |
| CCOC(=O)c1cc2c(=O)n3ccccc3nc2n(CC(C)C)c1=NC(=O)C(C)Oc1ccccc1 (configuration not stated) | 165% |
| O=c1[nH]c(-c2ccc(S(=O)(=O)N3CCCC3)cc2)nc2sc3c(c12)CCCC3 | 120% |

| SMILES | survival |
| --- | --- |
| COc1cccc(CNC(=O)CN2C(=O)COc3ccc(S(=O)(=O)N4CCOCC4)cc32)c1 | 94% |
| COc1ccc(OC)c(NC(=O)c2ccccc2)c1 | 105% |
| COc1ccc(S(=O)(=O)c2nnn(-c3ccc(C)c(Cl)c3)c2C)cc1 | 99% |
| COc1ccc(NC(=O)CSc2nnc3scc(-c4ccc(Cl)cc4)n23)cc1 | 95% |
| COc1cccc(C(=O)Oc2c(Sc3ccc(C)cc3)c(C)nn2C(C)(C)C)c1OC | 21% (active) |
| Cc1cc(Cl)ccc1NC(=O)CCCn1nc(C)c2c(C)n(-c3ccccc3)nc2c1=O | 112% |
| COc1ccc(-n2c3c(cc(-c4nc(-c5ccc(C)cc5)cs4)c2=O)C(=O)CC(C)(C)C3)cc1 | 54% |
| CCOC(=O)CSc1nnc2n(-c3ccccc3)c(=O)c3c4c(sc3n12)CC(C(C)(C)C)CC4 (configuration not stated) | 46% (active) |
| CC1CCN(C(=O)c2ccc3c(c2)N(Cc2ccccc2F)C(=O)c2ccccc2S3(=O)=O)CC1 | 80% |
| CCOC(=O)c1cc2c(=O)n3ccccc3nc2n(C(C)C)c1=NC(=O)C(C)(C)Oc1ccc(Cl)cc1 | 57% |
| Cc1ccc2c(c1)cc1c(=O)n(CC(=O)N(C)c3ccccc3)nc(C)n12 | 129% |
| CCOc1cccc2sc(N(Cc3cccnc3)C(=O)c3ccco3)nc12 | 77% |
| Cc1ccc2nc(CSc3nnc(NC(=O)C(C)C)s3)cc(=O)n2c1 | -1% (active) |
| CCS(=O)(=O)N1CCCc2cc(C(=O)Nc3cccc(C(C)=O)c3)ccc21 | 89% |
| COc1cc2c(cc1OC)C(c1ccc(F)cc1)N(c1ccc(F)cc1)C(=O)C2 (configuration not stated) | 105% |
| CCCn1cnc2cc(NC(=O)c3cc(OC)c(OC)c(OC)c3)ccc21 | 66% |
| COc1ccc(CNS(=O)(=O)c2cc3c(cc2Cl)N(C(C)=O)CCO3)cc1 | 74% |
| O=C(O)c1nnc(Cl)c2ccccc12 | 91% |
| O=S(=O)(Nc1nc2n(n1)C(c1ccc(F)cc1)C=C(c1ccccc1)N2)c1ccccc1 (configuration not stated) | 73% |

| SMILES | survival |
| --- | --- |
| COc1cccc(C(=O)NCC(C)C)c1 | 81% |
| CCc1ccc(N=C2NC(=O)CC(C(=O)Nc3ccc(OC)cc3)S2)cc1 (configuration not stated) | 87% |
| CC(C)c1ccc(NC(=O)CCNS(=O)(=O)c2ccc3c(c2)CCCC(=O)N3)cc1 | 77% |
| COc1ccc(-c2cc(C(=O)Nc3ccn(Cc4ccc(C)cc4)n3)no2)cc1OC | 57% |
| COc1ccc(CNC(=O)Cn2c(=O)c3cccn3c3ccccc32)cc1 | 47% |
| Cc1oc(-c2cccc(Br)c2)nc1CN1CCC(C(=O)NCCc2ccc(Cl)cc2)CC1 | 76% |
| COc1cc(OC)cc(-c2cc3nc(-c4ccccc4)cc(N4CCN(c5ccccc5)CC4)n3n2)c1 | 101% |
| Cc1ccc(C(=O)Nc2nc3n(n2)C(c2ccc(F)cc2)C=C(c2ccccc2)N3)cc1 (configuration not stated) | 43% (active) |
| N#CCNS(=O)(=O)c1ccccc1 | 97% |
| c1ccc2c(c1)[nH]c1c(N3CCOCC3)ncnc12 | 68% |
| COc1ccc(C(=O)Nc2ccc3nc4c(c(Nc5ccccc5OC)c3c2)CCCC4)c(OC)c1 | 48% (active) |
| CC(C)Oc1ccc(CNC(=O)c2cc3cccc4c3n2CC(C)S4)cc1 (configuration not stated) | 91% |
| COc1ccc(OC)c(CNC(=O)CCCn2c(=O)c3cccn3c3cccnc32)c1 | 97% |
| O=c1[nH]nc(-c2ccccc2)c2cc3c(=O)[nH]nc(-c4ccccc4)c3cc12 | 100% |
| CCCSCCCNC(=O)c1ccc2c(c1)sc1nc(-c3ccc(OCC)cc3)cn12 | 55% |
| O=C(CCN1CCOCC1)N1N=C(c2ccccc2)CC1c1ccco1 (configuration not stated) | 89% |
| COc1ccc(-c2ccc(NS(=O)(=O)c3cccc(C)c3)cc2)nn1 | 75% |
| O=C(COc1ccccc1F)Nc1ccc(-c2nc3ccccc3s2)cc1 | 67% |
| Cc1ccc(C)c(Cn2c(=O)cc(C)c3c(C)nn(C)c32)c1 | 91% |
